Screening data (PubChem BioAssay)
G9a block: G9a (human) methyltransferase inhibition | Q96KQ7 | G9a H3K9 monomethylation, AlphaScreen, 2 h | Potency, µM (top dose mostly 102 µM), without a hit: at the top dose activity, negative = inhibition, actives largely listed as inhibitors | actives 8.8% (n = 350,000) | AID 504332; note: % is set by controls: 0 for no effect and ±100 for the full control effect; nearly all actives have a fitted effect of over 75% in size
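Quantitative HTS format: methyltransferase activity on a biotin-tagged H3K9 peptide is measured by AlphaScreen, using a rabbit anti-monomethyl-H3K9 antibody with streptavidin donor and anti-IgG acceptor beads. Final levels are 20 nM enzyme, 500 nM peptide, 20 uM SAM; 2 h RT.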
HP1b chromo inh: inhibitors of HP1-beta chromodomain binding to methylated histone tails. P83916. AlphaScreen HP1-beta / biotin-H3K9me3 peptide binding. Potency, µM (doses to about 114 µM), for the others: at the top dose activity change, negative = inhibition, hits mostly inhibitors. actives 0.56% (n = 390,000); note: nearly all actives have a fitted effect of over 70% in size
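HP1-beta protein (50 nM final) preincubated 30 min at room temperature with biotinylated H3(1-18)K9me3 peptide (50 nM) in PBS pH 7.4, 0.01% Tween-20, then compound added for 30 min. AlphaScreen streptavidin donor/nickel chelate acceptor beads (10 ug/mL final), 30 min dark, luminescence read.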
BAZ2B block: blocks human BAZ2B. actives 4.4% (n = 360,000). AlphaScreen BAZ2B-H3K14Ac peptide displacement. Potency, µM (doses to about 114 µM), for inactives: at the top dose activity change, negative = inhibition, actives largely listed as inhibitors. AID 504333. Q9UIF8; note: % is set by controls: 0 for no effect and ±100 for the full control effect; nearly all actives have a fitted effect of over 60% in size
Target sequence (Q9UIF8 whole entry, looked up): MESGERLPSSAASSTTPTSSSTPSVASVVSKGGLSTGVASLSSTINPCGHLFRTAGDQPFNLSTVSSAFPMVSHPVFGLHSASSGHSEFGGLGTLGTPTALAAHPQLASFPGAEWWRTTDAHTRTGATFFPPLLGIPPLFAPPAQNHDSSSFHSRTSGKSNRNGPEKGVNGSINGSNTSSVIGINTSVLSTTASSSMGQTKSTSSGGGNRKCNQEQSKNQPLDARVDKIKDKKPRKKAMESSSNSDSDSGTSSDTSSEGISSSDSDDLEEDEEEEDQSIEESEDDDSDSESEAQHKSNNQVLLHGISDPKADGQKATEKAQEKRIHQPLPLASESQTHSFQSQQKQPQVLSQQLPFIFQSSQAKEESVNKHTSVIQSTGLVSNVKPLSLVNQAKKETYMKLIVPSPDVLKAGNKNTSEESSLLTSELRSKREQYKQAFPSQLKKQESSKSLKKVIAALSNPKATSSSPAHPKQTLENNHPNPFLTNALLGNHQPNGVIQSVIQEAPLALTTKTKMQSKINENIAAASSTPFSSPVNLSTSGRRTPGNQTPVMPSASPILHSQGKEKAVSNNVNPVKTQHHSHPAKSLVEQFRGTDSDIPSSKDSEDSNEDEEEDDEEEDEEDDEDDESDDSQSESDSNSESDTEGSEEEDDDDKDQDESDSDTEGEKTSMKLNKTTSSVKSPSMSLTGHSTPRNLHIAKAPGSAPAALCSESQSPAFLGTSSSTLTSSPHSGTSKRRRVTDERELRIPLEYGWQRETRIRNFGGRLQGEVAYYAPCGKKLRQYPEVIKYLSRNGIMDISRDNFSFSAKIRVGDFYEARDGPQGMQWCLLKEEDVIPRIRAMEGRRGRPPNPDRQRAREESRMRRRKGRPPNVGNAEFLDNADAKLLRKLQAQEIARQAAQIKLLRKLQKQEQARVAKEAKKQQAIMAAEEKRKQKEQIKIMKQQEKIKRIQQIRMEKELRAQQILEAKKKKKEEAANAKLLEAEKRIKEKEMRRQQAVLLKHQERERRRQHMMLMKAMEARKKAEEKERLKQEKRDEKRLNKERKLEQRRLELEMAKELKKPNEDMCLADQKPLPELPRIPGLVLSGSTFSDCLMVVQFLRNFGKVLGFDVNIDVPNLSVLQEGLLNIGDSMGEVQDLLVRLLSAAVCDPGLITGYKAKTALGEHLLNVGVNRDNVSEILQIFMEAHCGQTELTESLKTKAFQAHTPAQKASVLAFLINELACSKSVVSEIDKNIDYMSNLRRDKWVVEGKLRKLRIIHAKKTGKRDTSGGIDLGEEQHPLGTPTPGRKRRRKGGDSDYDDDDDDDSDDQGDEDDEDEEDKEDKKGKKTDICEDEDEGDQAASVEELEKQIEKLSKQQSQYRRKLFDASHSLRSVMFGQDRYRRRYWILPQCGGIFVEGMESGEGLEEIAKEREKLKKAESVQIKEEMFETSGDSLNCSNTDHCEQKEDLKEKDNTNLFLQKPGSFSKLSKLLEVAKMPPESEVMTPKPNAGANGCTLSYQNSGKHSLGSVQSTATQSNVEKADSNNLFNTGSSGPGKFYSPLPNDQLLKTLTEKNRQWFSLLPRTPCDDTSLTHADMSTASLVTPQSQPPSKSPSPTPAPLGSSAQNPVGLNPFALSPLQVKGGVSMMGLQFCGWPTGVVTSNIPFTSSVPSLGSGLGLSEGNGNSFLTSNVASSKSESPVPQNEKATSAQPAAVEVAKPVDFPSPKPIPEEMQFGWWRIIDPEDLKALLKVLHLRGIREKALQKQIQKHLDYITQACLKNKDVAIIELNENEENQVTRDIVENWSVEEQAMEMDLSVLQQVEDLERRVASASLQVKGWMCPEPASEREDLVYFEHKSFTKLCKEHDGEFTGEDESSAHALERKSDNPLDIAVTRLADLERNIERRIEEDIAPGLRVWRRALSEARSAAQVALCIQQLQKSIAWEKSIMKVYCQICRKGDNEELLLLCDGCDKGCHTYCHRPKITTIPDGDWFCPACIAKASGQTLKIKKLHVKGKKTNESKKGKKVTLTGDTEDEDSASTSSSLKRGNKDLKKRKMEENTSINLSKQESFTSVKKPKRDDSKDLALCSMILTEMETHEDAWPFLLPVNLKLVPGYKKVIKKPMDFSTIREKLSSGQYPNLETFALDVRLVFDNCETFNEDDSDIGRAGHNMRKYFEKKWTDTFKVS
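BAZ2B 50 nM plus b-H3(5-23)K14Ac 50 nM, PBS pH 7.4/0.01% Tween-20, 30 min RT; compound added (max 110 uM), 30 min RT; streptavidin donor/Ni-chelate acceptor beads 10 ug/mL final, 20 min dark; AlphaScreen read.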
L3MBTL1 inh: blocks human L3MBTL1. actives 0.66% (n = 230,000). AID 485360. AlphaScreen L3MBTL1–H3K9me1 peptide binding. Potency, µM (titrated, usually from 57.1 µM), for the others: at the highest dose activity, negative = inhibition, actives largely listed as inhibitors; note: % is set by controls: 0 for no effect and ±100 for the full control effect; nearly all actives have a fitted effect of over 60% in size
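L3MBTL1 (50 nM) pre-complexed 30 min with biotinylated H3(1-15)K9me1 peptide (75 nM), then compounds added for 30 min at room temperature; AlphaScreen streptavidin donor/nickel chelate acceptor beads (10 ug/mL final) read after 30 min dark incubation.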
Sfp PPTase inh: blocks B. subtilis Sfp PPTase activity; actives 3.5% (n = 310,000); Potency, µM, inactives show largest response in the series, negative = inhibition, most hits filed as inhibitors; AID 1490; Q9F4F7; Biochemical Sfp PPTase activity, qHTS;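 note: the enzyme is Sfp with the accession as filed and its product quenches rhodamine fluorescence; 0% = enzyme reaction without inhibitor and -100% = no enzyme wells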
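With Hepes-Na pH 7.6 buffer containing 10 mM MgCl2, Sfp (15 nM) modified BHQ-2-YbbR (12.5 uM) using rhodamine-CoA (5 uM). Two reads 30 minutes apart at 525/598 nm yielded each well's rate.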
JMJD2A Tudor inh: blocks the human JMJD2A Tudor domain. O75164. AlphaScreen JMJD2A-Tudor / H3K4me3 peptide binding. Potency, µM (series often up to 114 µM), without a hit: top-dose activity change, negative = inhibition, actives largely listed as inhibitors. actives 4.4% (n = 390,000); note: % is set by controls: 0 for no effect and ±100 for the full control effect; nearly all actives have a fitted effect of over 50% in size
* hit, by the source's call; ? = inconclusive; · = no result given; [ ] = another dose, or the depositor's remark. A selection: hits, their analogues and other compounds. The true share with any hit is near 12%. Calls come from the whole dose curve; as a rule, active = well fitted curve in the direction sought with a large enough effect; inconclusive = small, poorly fitted or top-dose-only effect, or another doubt; inactive = no such curve, though single readings can be large; an effect the other way counts as inactive or inconclusive. Potency is the fitted concentration of half-maximal effect.

SMILES	G9a block	HP1b chromo inh	BAZ2B block	L3MBTL1 inh	Sfp PPTase inh	JMJD2A Tudor inh
O=C1c2cccc3cccc(c23)C(=O)N1CCN1CCN(CC(O)COc2ccc3ccccc3c2)CC1 (stereo not given)	?	-17%	?	-1%	25µM*	?
S=C(NCCN1CCOCC1)Nc1ccc(Cl)cc1	-1%[59 µM]	28%	0%	-1%	6%	-1%
COc1ccc(CNC(=O)c2cc(-c3cccs3)on2)cc1	-32%	26%	-16%	4%	-4%	-3%
O=C(NCc1ccccn1)c1ccc(Cl)c(S(=O)(=O)NCc2ccccc2)c1	36%[12.7 µM]	42%	-3%	-4%	·	-5%
Cn1c(=O)[nH]c(=O)c2c1nc(SCC(=O)O)n2CCc1ccccc1	?	?	-32%	-8%	45µM*	?
CSc1ncccc1C(=O)N1CCCC(Nc2ccc(C)c(C)c2)C1 (stereo not given)	18%[0.501 µM]	-13%	?	·	13%	-23%
Cc1cc(NC(=O)CN2CCC(C)CC2)nc2c1c(=O)oc1ccccc12	5%[59 µM]	24%	1%	·	·	5%
COC(=O)c1ccc(N2NC(=O)/C(=C/c3cc(OC)c(O)c(OC)c3)C2=O)cc1	2.8µM*	?	45µM*	·	-28%	?
CCn1c(SCc2nc3sc(C(=O)O)c(C)c3c(=O)[nH]2)nnc1-c1ccc(Cl)cc1	?	42%	56µM*	-6%[11.4 µM]	-2%	-3%
Cc1cc(C)cc(NC(=S)NN)c1	10µM*	-11%	-21%	-11%	16%	-28%
CSCC[C@H](NC(=O)[C@H](CC(C)C)NC(=O)[C@@H]1CCCN1C(=O)[C@H](Cc1ccccc1)NC(=O)[C@H](Cc1ccccc1)NC(=O)[C@@H]1CCC(=O)N1)C(N)=O	·	·	·	·	-17%	·
Clc1cccc(/C=N/N2CCN(Cc3ccccc3)CC2)c1	45µM*	?	40µM*	-16%	13%	50µM*
O=C(c1cc2cc(F)ccc2[nH]1)N1CCN(c2cccc(Cl)c2)CC1	23%	12%	-17%	·	10%	-23%
Cc1nc(N2CCCCC2)c2c(-c3cccs3)csc2n1	17%[59 µM]	70%	-34%	·	56µM*	36%
COc1ccc2c(c1)N(C[C@@H](C)CN(C)C)c1ccccc1S2	7.9µM*	·	·	·	4%	·
O=C(CCCN1C(=O)/C(=C/c2ccccc2)SC1=S)Nc1ccccc1O	-45%	-2%	-20%	1%	22%	-15%
CCOc1cc(/C=C(/C#N)c2nc3ccccc3[nH]2)ccc1OCc1ccc(C(=O)O)o1	71µM*	17%	?	-28%	-30%	-23%
CC1(C)CC(=O)C(C(c2cc([N+](=O)[O-])ccc2Cl)C2C(=O)CC(C)(C)CC2=O)C(=O)C1	·	55%	·	·	·	-3%
Cc1ccc(NC(=O)CSc2nncn3c2cc2sccc23)cc1F	-5%[59 µM]	-3%	?	·	·	-29%
c1cc2c(cc1C1=Nn3c(nnc3C3CCCCC3)SC1)OCO2	?	17%	8%	·	-12%	-6%
Cn1nnnc1Sc1ncnc2scc(-c3cccc(Cl)c3)c12	·	·	·	·	·	-27%
Cc1nonc1CN(C)C(=O)CC1C(=O)NCCN1Cc1ccccc1C(F)(F)F (stereo not given)	-47%	26%	-33%	2%	16%	-19%
CC(=O)Nc1ccc2nc(-c3ccco3)[nH]c2c1	?	9%	-18%	9%	-1%	4%
Cc1ccccc1-n1c(C)nnc1SCc1cc(=O)oc2ccc3ccccc3c12	?	17%	-19%	0%	79µM*	?
COc1ccc(-c2n[nH]c(=S)n2-c2ccc(C)cc2)cc1	0.89µM*	-3%	-15%	·	?	?
SMILES	G9a block	HP1b chromo inh	BAZ2B block	L3MBTL1 inh	Sfp PPTase inh	JMJD2A Tudor inh
Cc1ccc(C(=O)NC(=S)Nn2cnnc2)cc1	10µM*	-8%	-25%	-7%	28µM*	0%
Cc1cc[n+](-c2nc3ccccc3nc2C(=C=[N-])C#N)cc1	50µM*	20%	-6%	-7%	-29%	-12%
CC(=O)Nc1nc(C)nc(C)c1C(C)=O	-26%	64%	11%	4%	18%	-16%[11.4 µM]
Fc1cccc(-c2n[nH]c(=S)n2-c2ccccc2)c1	20%[0.501 µM]	-22%	-36%	2%[2.29 µM]	14%	7.9µM*
CN(C)c1ccc(NC(=O)CSC2=Nc3ccccc3C3=NC(CC(=O)NCc4ccccc4)C(=O)N23)cc1 (stereo not given)	1.6µM*	10%	-36%	·	·	?
Cc1nc(-c2ccccc2)cs1	1%	20%	2%	·	12%	-5%
C=CCn1c(SCc2cccc3ccccc23)nnc1-c1cccnc1	·	21%	1%	7%	4%	-11%
O=C(N/N=C\c1cccc([N+](=O)[O-])c1O)C1COc2ccccc2O1 (stereo not given)	-3%[59 µM]	11%	35µM*	-15%	15%	?
CCc1cccc(C)c1Nc1c(-c2cccc(O)c2)nc2nc(C)cc(C)n12	?	-9%	-37%	·	·	?
CN1C=CC=C/C1=C1/SC(=S)N(Cc2ccccc2)C1=O	?	?	40µM*	?	?	?
